Assay results as given in PubChem BioAssay AID504834 (National Center for Advancing Translational Sciences (NCATS), 2011).
In all, about 320,000 compounds went through this assay and about 22,000 (6.9%) were called active. Entries that show only a call come without a potency. Inconclusive results (about 27%) are left out. The call rests on the fitted dose curve; in most records, active means well fitted inhibition curve with a large enough effect; inconclusive means small, poorly fitted or top-dose-only effect, or another doubt; inactive means no such curve, though single readings can be large or run the other way. Only a selection was taken, and actives are over-represented in it overall.
Potency means the concentration at half of the fitted maximal effect.

Experiment: Primary qHTS for delayed death inhibitors of the malarial parasite plastid, 96 hour incubation
Details: P. falciparum luciferase reporter growth; series mostly up to 28.7 µM
Summary of the method: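 Parasite growth measured via integrated firefly luciferase reporter in P. falciparum. Infected erythrocytes at 2% hematocrit, 0.05% parasitemia final were treated 96 hours at 37 C under 5% CO2, and luminescence was read.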
For `S=C1Nc2cc(Cl)ccc2Sc2ccccc21`, the Potency was “inactive”. For `Cc1cccc(C(=O)N2CCN(S(=O)(=O)N3CCCCC3)CC2)c1`, the Potency was “inactive”. In the case of `CC(C(=O)NC1CCS(=O)(=O)C1)N1C(=O)/C(=C/c2ccc(Cl)cc2)SC1=S` (stereo unspecified), the Potency is reported as “inactive”. For `COc1ccc(C(C(=O)NC(C)(C)C)N(C(=O)Cn2nnc3ccccc32)c2ccc(C(C)=O)cc2)cc1O` (stereo unspecified), the Potency was “inactive”. For `C=CCc1cc(C)ccc1OCCCn1ccnc1`, the Potency was 11.7 µM (active). For `Cn1c(=O)[nH]c(=O)c2c1nc(N1CCCCCC1)n2CC(=O)c1ccccc1`, the Potency was “inactive”. For `C=CCn1c(CNS(=O)(=O)c2ccc(Br)cc2)nnc1SC`, the Potency was “inactive”. In the case of `CCO[C@H]1OC(C(=O)N2CCOCC2)=C[C@@H](c2ccc3c(c2)OCO3)[C@@H]1CCCO`, the Potency is reported as “inactive”. With `COc1cccc2cc(-c3cc(=O)oc4cc(C)c(O)cc34)oc12` the Potency was 13.1 µM (active). With `O=C(NCCc1ccccc1)C1CCC(Cn2c(=O)c3ccccc3n(Cc3cccnc3)c2=O)CC1` (stereo unspecified) the Potency was 6.57 µM (active). With `CCn1c(SCC(=O)Nc2cc(C)c(Cl)cc2OC)nnc1-c1ccco1` the Potency was “inactive”. In the case of `O=C1/C(=C/c2cccs2)SC(=S)N1C1CCS(=O)(=O)C1` (stereo unspecified), the Potency is reported as “inactive”. With `COC(=O)c1ccccc1NC(=O)CSc1ccccn1` the Potency was 2.94 µM (active). In the case of `COc1ccccc1CN1CCN(Cc2cc(OC)c(OC)cc2OC)CC1`, the Potency is reported as “inactive”. With `CCOc1cc(C2C(C(=O)OC(C)C)=C(C)NC3=C2C(=O)CCC3)cc([N+](=O)[O-])c1O` (stereo unspecified) the Potency was “inactive”. With `Cc1c(C(N)=O)sc2ncn(CCOc3ccccc3)c(=O)c12` the Potency was “inactive”. In the case of `Cc1ccc(CSCCNC(=O)CN(c2ccc(F)cc2)S(C)(=O)=O)cc1`, the Potency is reported as “inactive”. In the case of `CC1(C)NC(=O)N(CC(=O)N2CCN(S(=O)(=O)c3ccccc3F)CC2)C1=O`, the Potency is reported as “inactive”. For `Cc1cccc(NS(=O)(=O)c2cc(Cl)ccc2Cl)n1`, the Potency was 2.94 µM (active). For `Cc1n[nH]c(=O)c2c(NC(=O)COC(=O)c3ncc(Cl)c(Cl)c3Cl)oc(C)c12`, the Potency was “inactive”. With `CC(C)Oc1ccc(C(CC(=O)N2CCOCC2)C(C)C)cc1` (stereo unspecified) the Potency was “inactive”. In the case of `c1ccc(-c2cnc(CN3CCN(c4ccccc4)CC3)o2)cc1`, the Potency is reported as “inactive”. For `O=C(COC(=O)c1ccc(S(=O)(=O)Nc2ccccc2)cc1)NCC1CCCO1` (stereo unspecified), the Potency was “inactive”. With `CC(=O)C[C@@H](O)CC(=O)[C@H]1OC(=O)CCCCCCc2ccccc21` the Potency was “inactive”. For `CCOC(=O)c1sc2nc(C)nc(SCC(N)=O)c2c1C`, the Potency was “inactive”. For `Cn1cc(C(=O)c2ccc(Cl)cc2Cl)cc1C(=O)NN`, the Potency was “inactive”. With `Cc1ccc(S(=O)(=O)N(CC(=O)Nc2cccc([N+](=O)[O-])c2)Cc2ccc(Cl)cc2)cc1` the Potency was “inactive”. In the case of `COc1ccccc1-n1nnnc1SCC(=O)NC(=O)Cc1ccccc1`, the Potency is reported as “inactive”. With `CN(CC(=O)Nc1ccc(F)c(F)c1F)C(=O)Cn1cnc2c1c(=O)n(C)c(=O)n2C` the Potency was “inactive”. For `CCc1nnc(NC(=O)CSc2nc3c(c(=O)n2-c2ccccc2OC)SCC3)s1`, the Potency was 8.28 µM (active). With `CN(CCOc1ccc(Br)cc1)CC(=O)Nc1cccc(S(=O)(=O)NC2=NCCC2)c1` the Potency was “inactive”. For `Cc1cc(C)c2c(=O)[nH]c(SCC(=O)Nc3ccc(Br)cc3)nc2n1`, the Potency was “inactive”. With `O=C(Cc1cccs1)Nc1cccc(-c2nc3ccccc3[nH]2)c1` the Potency was “inactive”. In the case of `O=C(Nc1ccccc1)N(Cc1cccnc1)Cc1ccco1`, the Potency is reported as “inactive”. For `CCOC(=O)c1cnc(-n2nc(C)cc2C)nc1-n1nc(C)cc1C`, the Potency was “inactive”. With `Cc1ccc(F)cc1S(=O)(=O)Nc1cccc(C(=O)N2CCCC(C(N)=O)C2)c1` (stereo unspecified) the Potency was “inactive”. With `COc1ccc(N(CC(=O)Nc2ccc(C)cc2C)S(=O)(=O)c2ccccc2[N+](=O)[O-])c(OC)c1` the Potency was “inactive”. In the case of `CC(C)C[C@@H](COc1ccccc1)N1CCN(CC(C)C)CCC1=O`, the Potency is reported as 11.7 µM (active). For `CCOc1ccc(N/C=C/C(=O)c2ccccc2)cc1`, the Potency was “inactive”. With `CC(=O)NCC(O)c1ccc([N+](=O)[O-])cc1` (stereo unspecified) the Potency was “inactive”. With `COc1ccc(C2OC(=O)CC2C(=O)NC(C)C)cc1` (stereo unspecified) the Potency was 0.586 µM (active). In the case of `CC(=O)Nc1ccc(C(=O)/C=C/c2ccc[nH]2)cc1`, the Potency is reported as “inactive”. For `O=C(NCCO)C(=O)NCC(c1ccc2c(c1)OCO2)N1CCN(c2ccc(F)cc2)CC1` (stereo unspecified), the Potency was “inactive”. With `O=C(COc1ccc(Cl)cc1)NCCS(=O)(=O)N1CCN(c2ccc(F)cc2)CC1` the Potency was “inactive”. In the case of `CCc1ccccc1NC(=O)Cc1cn(C)c2ccccc12`, the Potency is reported as 13.1 µM (active). With `Cc1cc(OCC(=O)Nc2c(C)n(C)n(-c3ccccc3)c2=O)ccc1[N+](=O)[O-]` the Potency was “inactive”. With `Cc1ccc(S(=O)(=O)N2CCOCC2)cc1NC(=O)COC(=O)c1cnccn1` the Potency was “inactive”. For `O=C(O)c1cccc(S(=O)(=O)N2CC=C(c3ccccc3)CC2)c1`, the Potency was “inactive”. In the case of `CCOc1ccc(OCC(=O)Nc2c3c(nn2C(C)(C)C)CS(=O)(=O)C3)cc1`, the Potency is reported as “inactive”. For `O=C(COC(=O)/C=C/c1ccc(OC(F)F)cc1)NC1CCCCC1`, the Potency was “inactive”. For `Cc1cccc(OCCNC(=O)CSc2ccc(C(F)(F)F)cc2[N+](=O)[O-])c1`, the Potency was “inactive”. In the case of `Cc1onc(-c2ccccc2)c1C(=O)N=C(N)c1ccc(Cl)cc1`, the Potency is reported as “inactive”. For `CCOc1cc(N2CCOCC2)c(OCC)cc1NC(=O)COC(=O)[C@H](Cc1c[nH]c2ccccc12)NC(C)=O`, the Potency was “inactive”. With `COc1cccc(N(CC(=O)NC2CCCC2)C(=O)Cn2nnc(-c3ccc(C)cc3)n2)c1` the Potency was “inactive”. With `C=CCn1c(SCn2nnc3ccccc3c2=O)nnc1-c1ccc(Cl)cc1` the Potency was 11.7 µM (active). With `COc1ccc(COC(=O)NC(C(=O)O)c2ccccc2)cc1` (stereo unspecified) the Potency was “inactive”. In the case of `CCCCOC(=O)Nc1sc2nc(C)cc(C)c2c1-n1cccc1`, the Potency is reported as “inactive”. With `CCOC(=O)c1[nH]c2c(c1-c1ccccc1)C(=O)CC(c1ccc(Cl)cc1)C2` (stereo unspecified) the Potency was 9.28 µM (active). For `O=C(O)CCCCCCCCc1cn(CN2C(=O)c3ccccc3C2=O)nn1`, the Potency was “inactive”. For `CCc1nnc(NC(=O)Cc2cccs2)s1`, the Potency was “inactive”. With `O=C(NCc1ccccc1)c1onc(CSc2nc3ccccc3[nH]2)c1C(=O)NCc1ccccc1` the Potency was 1.85 µM (active). In the case of `Cc1cc(/C=N/Nc2ccc([N+](=O)[O-])cn2)c(C)n1-c1cccc(C(=O)O)c1`, the Potency is reported as “inactive”. With `O=C(CN1CCN(c2ccc(F)cc2)CC1)Nc1ccccc1` the Potency was “inactive”. With `CC(=O)Nc1cccc(C(=O)OCC(=O)Nc2nnc(-c3ccccc3)o2)c1` the Potency was “inactive”. With `O=C(CCCCCn1c(=S)[nH]c2ccsc2c1=O)NC1CCCCC1` the Potency was 13.1 µM (active). With `Cc1cccc(NC(=O)CCn2c(=O)oc3ccccc32)c1` the Potency was “inactive”. For `CCC1CCCCN1C(=S)Nc1ccc(C(C)=O)cc1` (stereo unspecified), the Potency was “inactive”. With `CC1CCN(C(=O)c2ccc3c(c2)NC(=O)CN3)CC1` the Potency was “inactive”. For `CCCc1nc2c(C)cc(-c3nc4ccccc4n3C)cc2n1Cc1ccc(-c2ccccc2C(=O)O)cc1`, the Potency was 1.51 µM (active). With `COC(=O)c1c(NC(=O)CCN2CCOCC2)sc2c1CCCC2` the Potency was “inactive”. For `CC(C)(C)NC(=O)NC(=O)CN1CCC(Cc2ccccc2)CC1`, the Potency was “inactive”. For `COc1ccc(CN2CCN(Cc3ccc(OC)c(OC)c3OC)CC2)cc1`, the Potency was “inactive”. With `O=C(NCc1ccc2c(c1)OCO2)c1ccc(Cl)s1` the Potency was “inactive”. In the case of `COc1nc(OC)nc(N(C)CCO)n1`, the Potency is reported as “inactive”. With `CCC1(C)Cc2c(sc3nc(SC)[nH]c(=O)c23)CO1` (stereo unspecified) the Potency was 9.28 µM (active). With `CCC(CC)c1nnc(NC(=O)/C=C/c2ccco2)s1` the Potency was “inactive”. For `CC(C)CC(=O)Nc1cc(C(F)(F)F)ccc1N1CCOCC1`, the Potency was “inactive”. With `CC(C)(C)NC(=O)NC(=O)COC(=O)C1c2ccccc2Oc2ccccc21` the Potency was “inactive”. With `O=C(CCc1nnc2ccc(NCCCN3CCCC3=O)nn12)NCc1ccccc1Cl` the Potency was “inactive”. With `CSc1nc(-c2ccco2)nn1C(=O)c1ccccc1Cl` the Potency was “inactive”. In the case of `O=C(N[C@@H](Cc1ccccc1)C(=O)OCc1ccccc1)c1nc[nH]c1C(=O)N[C@@H](Cc1ccccc1)C(=O)OCc1ccccc1`, the Potency is reported as “inactive”. For `COc1ccccc1NC(=O)C1CCN(C(=O)c2ccc(C(C)(C)C)cc2)CC1`, the Potency was “inactive”. With `CC(=O)c1c(N2CCOCC2)nc(=S)n(Cc2ccccc2)c1C` the Potency was 0.329 µM (active). With `O=C(NC(Cc1ccc(O)cc1)C(=O)O)/C(=C/c1ccccc1)NC(=O)c1ccccc1` (stereo unspecified) the Potency was 11.7 µM (active). In the case of `COc1ccc(-c2nc(CS(=O)CC(=O)NCc3ccccn3)c(C)o2)cc1` (stereo unspecified), the Potency is reported as 11.7 µM (active). For `O=C1CCC([N+](=O)[O-])C(c2ccccc2Br)N1` (stereo unspecified), the Potency was “inactive”. With `CC1=NNC(=O)C1CC(=O)N/N=C/c1ccncc1` (stereo unspecified) the Potency was “inactive”. With `CC(NC(=O)C1CCC(CNc2c(N3CCOCC3)c(=O)c2=O)CC1)c1ccccc1` (stereo unspecified) the Potency was 13.1 µM (active). For `Cc1cccc(OCC(=O)NCCNC(=O)c2cccnc2)c1`, the Potency was “inactive”. With `CCC(C(=O)NCCC(C)C)N(Cc1ccccc1Cl)C(=O)c1snc(C(N)=O)c1N` (stereo unspecified) the Potency was “inactive”. For `CCCCOC(=O)Cn1c(=O)n(CC(=O)OCCCC)c2cc(C)ccc21`, the Potency was “inactive”. With `Cc1ccc(SCc2c(C(=O)N/N=C/C3CC=CCC3)nnn2-c2nonc2N)cc1` (stereo unspecified) the Potency was “inactive”. In the case of `N#CCc1ccc(NC(=O)c2ccccc2C(=O)Nc2ccc(CC#N)cc2)cc1`, the Potency is reported as “inactive”. For `Cc1cccc([C@@H]2[C@@H]3C(=O)N(C)C(=O)[C@@H]3[C@@H]3C(=O)Nc4ccccc4C(=O)N23)c1`, the Potency was “inactive”. In the case of `Cn1c(SCC(=O)Nc2ccc(N3CCOCC3)cc2)nnc1C(F)(F)F`, the Potency is reported as “inactive”. For `O=C(CSc1nc2ccccc2[nH]1)c1cccs1`, the Potency was “inactive”. With `CN(C)S(=O)(=O)c1ccc(C(=O)NCCN=C2NS(=O)(=O)c3ccccc32)cc1` the Potency was “inactive”. With `OC1CCCN(c2ncnc3c2nnn3Cc2c(F)cccc2Cl)C1` (stereo unspecified) the Potency was “inactive”. In the case of `COc1ccccc1N1CCC(N2CCN(CC(C)(C)C)C(CCO)C2)CC1` (stereo unspecified), the Potency is reported as 0.465 µM (active). In the case of `COc1ccccc1CNC(=O)CCCN1C(=O)NC2(CCCC2)C1=O`, the Potency is reported as “inactive”. With `COCCNC(=O)c1ccc2c(c1)ncn2-c1ccc(C)c(Cl)c1` the Potency was “inactive”.
